Results filed as inconclusive are left out. A call without a number means that no potency is given here. Values without a mark were called inactive. The source made the active and inactive calls. Calls follow the shape of the dose curve; as a rule, active = well fitted inhibition curve with a large enough effect in the signal ratio in the repeat runs (not every such curve was filed as active); inconclusive = weak or mixed curves, or effect the other way; inactive = no such curve, though single readings can be large or run the other way; the % refers to the signal ratio.

Data on 40 molecules can be found in PubChem BioAssay (Tox21).
Potency is read from the fitted curve at half-maximal effect.

Vitamin D3 receptor (Homo sapiens), sequence (P11473 whole entry, looked up): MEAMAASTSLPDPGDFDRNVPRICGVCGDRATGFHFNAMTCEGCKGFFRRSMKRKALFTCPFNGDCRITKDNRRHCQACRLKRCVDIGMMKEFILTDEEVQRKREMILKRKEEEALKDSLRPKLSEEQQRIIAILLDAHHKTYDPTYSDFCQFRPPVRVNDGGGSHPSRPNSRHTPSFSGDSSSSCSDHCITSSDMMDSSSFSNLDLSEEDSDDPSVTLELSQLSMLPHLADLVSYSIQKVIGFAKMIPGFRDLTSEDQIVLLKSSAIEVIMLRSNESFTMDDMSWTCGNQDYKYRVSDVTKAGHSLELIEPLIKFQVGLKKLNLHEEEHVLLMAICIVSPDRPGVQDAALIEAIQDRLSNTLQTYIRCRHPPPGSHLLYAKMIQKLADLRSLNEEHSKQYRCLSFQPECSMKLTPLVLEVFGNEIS

The experiment addresses Vitamin D3 receptor (Homo sapiens) (UniProt P11473). Kind of experiment: qHTS assay to identify small molecule antagonists of the vitamin D receptor (VDR) signaling pathway (AID 743223). Conditions: VDR-UAS-bla HEK293T, beta-lactamase FRET ratio, 16 h; series mostly up to 61 µM; activity change, negative = inhibition: at the top concentration. An excerpt:
U.S. Tox21 Program National Center for Advancing Translational Sciences [NCATS] NIH Chemical Genomics Center [NCGC] U.S. Environmental Protection Agency [EPA] National Institutes of Environmental Health Sciences [NIEHS] National Toxicology Program [NTP] U.S. Food and Drug Administration [FDA] Tox21 Assay Overview: The vitamin D receptor (VDR), a member of nuclear hormone receptor superfamily, plays a critical role in calcium homeostasis and bone metabolism. It is also involved in cell differentiation and growth, and thrombogenicity.
Tox21 Assay Protocol Summary: VDR-bla cells were dispensed at 2,000 cells/5 uL of assay medium per well into black wall/clear-bottom 1536-well plates using a Multidrop Combi (Thermo Fisher Scientific, Waltham, MA) dispenser. After the assay plates were incubated at a 37C and 5% CO2 for 4 h, 23 nL of compounds dissolved in DMSO, positive controls or DMSO only was transferred to the assay plate by a Pintool station (Kalypsys, San Diego, CA), followed by addition of 1 uL of 1alpha, 25-Dihydroxy Vitamin D3 (3 nM, final concentration in the wells) using a Bioraptr Flying Reagent Dispenser (FRD) workstation (Beckman Coulter, Indianapolis, IN). The plates were incubated at 37C and 5% CO2 for 16 h, and then 1 uL of LiveBLAzerTM B/G FRET substrate was added using a Bioraptr FRD. The plates were incubated at room temperature for 2 h and fluorescence intensity was measured by an Envision plate reader (PerkinElmer, Shelton, CT).
On the technique in general: In qHTS, concentration-response curves come from the screen itself.
Consider `CN(C)c1ccccc1`, for which the Potency entry was “inactive”.

Consider `O=P(OCCCl)(OCCCl)OCCCl`, for which the “activity change, negative = inhibition” value was 18.2%.

On to `N#CCCCCC#N`, for which the Potency entry was “inactive”.

Regarding `ClC(Cl)(Cl)Br`, the Potency entry is “inactive”.

Turning to `CNC(=S)S`, the “activity change, negative = inhibition” value is -4.59%.

With `C[N+](C)(C)C`, the Potency result is “inactive”.

Take `CCC/C=N/O`: the Potency result was “inactive”.

Take `Nc1ccc2ccccc2c1`: the “activity change, negative = inhibition” value was 15.2%.

On to `ClC(Cl)(Cl)c1ccccc1`, for which the Potency result is “inactive”.

Take `CC(C)Nc1nc(Cl)nc(NC(C)C)n1`: the Potency result is “inactive”.

On to `CC(C)CON=O`, for which the Potency entry was “inactive”.

As to `Clc1cccc(Cl)c1`, the Potency result is “inactive”.

Turning to `CC(C)(c1ccccc1)c1ccc(O)c(C(C)(C)c2ccccc2)c1`, the Potency was 43.6 µM (active).

Regarding `CC(C)(C#N)N=NC(C)(C)C#N`, the Potency entry is “inactive”.

Consider `O=C1Nc2ccc(Cl)cc2C(c2ccccc2)=NC1O` (stereo not given), for which the Potency entry was “inactive”.

Consider `CCOP(=S)(OCC)SCSC(C)(C)C`, for which the Potency entry is “inactive”.

Regarding `C=CC(=O)OCC(CC)(COC(=O)C=C)COC(=O)C=C`, the Potency was 6.92 µM (active).

`CNC(=O)Oc1cccc2c1OC(C)(C)C2`: the “activity change, negative = inhibition” value is -1.9%.

Consider `Oc1ccc(Cl)cc1Cl`, for which the “activity change, negative = inhibition” value is -6.62%.

As for `Cn1c(-c2ccccc2)cc(-c2ccccc2)[n+]1C`, the Potency result is “inactive”.

As to `CC1=C(C(=O)Nc2ccccc2)SCCO1`, the Potency result was “inactive”.

In the case of `O=[N+]([O-])/N=C1\NCCN1Cc1ccc(Cl)nc1`, the Potency result is “inactive”.

In the case of `C[C@]12CC[C@H]3[C@@H](CCC4=CC(=O)CC[C@@H]43)[C@@H]1CC[C@@H]2O`, the “activity change, negative = inhibition” value was 5.49%.

`CCCCSP(=O)(SCCCC)SCCCC`: the Potency entry is “inactive”.

For `CSc1nc(NC(C)C)nc(NC(C)C)n1`, the “activity change, negative = inhibition” value is 4.14%.

Regarding `O=C1CCCO1`, the Potency entry is “inactive”.

As for `CCC1(c2ccc(N)cc2)CCC(=O)NC1=O` (stereo not given), the Potency result is “inactive”.

As for `N#Cc1cccnc1`, the “activity change, negative = inhibition” value was -2.06%.

On to `CCC(=O)Nc1ccc(Cl)c(Cl)c1`, for which the Potency result was “inactive”.

In the case of `O=NN1CCOCC1`, the Potency result was “inactive”.

As for `CC[n+]1c(-c2ccccc2)c2cc(N)ccc2c2ccc(N)cc21`, the Potency was 12 µM (active).

On to `O=C(O)CF`, for which the Potency result is “inactive”.

Take `N#Cc1nn(-c2c(Cl)cc(C(F)(F)F)cc2Cl)c(N)c1S(=O)C(F)(F)F` (stereo not given): the Potency entry was “inactive”.

Regarding `CCOS(=O)(=O)OCC`, the “activity change, negative = inhibition” value is 14.7%.

Consider `ClCc1ccccn1`, for which the Potency result is “inactive”.

For `NC(=O)CN1CCCC1=O`, the Potency result was “inactive”.

For `CCOC(=O)c1ccccc1N`, the Potency result is “inactive”.

Turning to `C=C(C)C#N`, the Potency entry is “inactive”.

Regarding `Brc1ccc(Br)cc1`, the “activity change, negative = inhibition” value is -3.05%.

On to `CC1(C)C(C(=O)OC(C#N)c2cccc(Oc3ccccc3)c2)C1(C)C` (stereo not given), for which the Potency entry is “inactive”.
